PI5P4Ka inh: qHTS for Inhibitors of phosphatidylinositol 5-phosphate 4-kinase (PI5P4K); Phosphatidylinositol 5-phosphate 4-kinase type-2 alpha (Homo sapiens), P48426; PI5P4Kalpha enzyme, ADP-Glo luminescence, 60 min; active compounds read low; max response, %; hit rate 1.2% among 330,000; AID 652105, 2013; active means max response of -50% or lower; inconclusive means between -30% and -50%; inactive means -30% or higher; further: value at the top dose of about 77 µM
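Reactions run in 0.038 M HEPES pH 7.4, 0.28 mM EGTA, 0.1% CHAPS and 5% DMSO, with PI5P4Kalpha, substrate, compound and 5 microM ATP final, one hour at room temperature. Readout is ADP-Glo luminescence.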
BLM helicase inh: qHTS Assay for Inhibitors of Bloom's syndrome helicase (BLM); recombinant BLM DNA unwinding, fluorescence dequenching; hit rate 0.2% among 350,000; AID 2528, 2010; RecQ-like DNA helicase BLM (Homo sapiens), P54132; Potency, µM (titrated, usually from 56.1 µM), usual class: inhibitors; further: nearly all actives have a fitted effect of over 35% in size
FEN1 inh: qHTS Assay for the Inhibitors of Human Flap endonuclease 1 (FEN1). hit rate 0.35% among 390,000. Potency, µM (titrated, usually from 114 µM), most hits filed as inhibitors. P39748. AID 588795, 2011. Recombinant FEN1 flap cleavage, fluorescence, 15 min; further: nearly all actives have a fitted effect of over 65% in size
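Recombinant FEN1 (10 nM) was preincubated with pin-transferred compounds for 15 min at room temperature, then flap DNA substrate (50 nM final) was added. Plates were read at 0 and 15 min, and normalized concentration–response data were fitted to a four-parameter Hill equation.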
GCN5L2 inh: qHTS Assay for Inhibitors of GCN5L2 | GCN5L2 HAT assay, ThioGlo1 CoA-SH fluorescence | Potency, µM (highest dose often 58.9 µM), usual class: inhibitors | hit rate 0.21% among 390,000 | AID 504327, 2011
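Titration-based screen in which CoA formation is detected via maleimide probe ThioGlo1 (50uM) turning fluorescent on thiol reaction; substrates H3(1-25) 75uM and acetyl-CoA 70uM, GCN5L2 20nM, 20 min incubation at room temperature.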
RECQ1 helicase: qHTS Assay for Inhibitors of RecQ-Like Dna Helicase 1 (RECQ1). ATP-dependent DNA helicase Q1 (Homo sapiens), P46063. RECQ1 DNA unwinding, red fluorescence kinetic read. Potency, µM (top dose mostly 57.3 µM), hits mostly inhibitors. hit rate 0.54% among 240,000. AID 2549, 2010; further: nearly all actives have a fitted effect of over 30% in size
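RECQ1T1 50 nM; forked duplex (20 bp + 30-nt ss tails) 200 nM, ATP 2 mM final; pH 8.0, 2 mM MgCl2, 2.5 ug/ml poly(dI-dC); 15 min compound preincubation; discontinuous kinetic read over 2 h at RT.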
APEX1 inh: qHTS Assay for Inhibitors of the Human Apurinic/apyrimidinic Endonuclease 1 (APE1) | recombinant APE1, TAMRA/BHQ-2 abasic DNA cleavage fluorescence | Potency, µM (doses to about 65.8 µM), usual class: inhibitors | hit rate 0.35% among 350,000 | AID 2517, 2012; further: nearly all actives have a fitted effect of over 55% in size
Target sequence (P27695 whole entry, looked up): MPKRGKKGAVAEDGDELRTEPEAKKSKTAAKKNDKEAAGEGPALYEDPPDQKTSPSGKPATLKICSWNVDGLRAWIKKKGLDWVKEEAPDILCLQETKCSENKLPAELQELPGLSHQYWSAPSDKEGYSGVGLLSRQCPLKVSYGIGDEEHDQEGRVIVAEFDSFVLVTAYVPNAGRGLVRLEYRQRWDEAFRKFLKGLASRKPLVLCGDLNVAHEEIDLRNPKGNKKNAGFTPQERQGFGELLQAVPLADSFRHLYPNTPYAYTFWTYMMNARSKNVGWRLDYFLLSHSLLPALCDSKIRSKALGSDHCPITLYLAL
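0.75 nM APE1 + cpd, 15 min RT; start w/ 50 nM TAMRA/BHQ-2 THF-abasic dsDNA; kinetic fluor 525/598 nm ×3 reads @60 s; Δ(read3−read1); normalized to DMSO and NSC13755 control wells.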
ADP-Glo interf: qHTS for Inhibitors of PI5P4K: ADP-Glo counter assay; 1,100 tested, under 10 active; shares compounds with PI5P4Ka inh; AID 743285, 2014; ADP-Glo detection counter-screen, luciferase luminescence, no enzyme; Potency, µM (top dose mostly 76.9 µM), usual class: inhibitors
A number is an active result; – = inactive; ? = inconclusive; · = not tested or not shown; [ ] = another dose, or the depositor's remark. Rows were chosen to be rich in hits. Some 1.5% of all compounds tested hit in one or more screens of this group. Unless noted, the call rests on the fitted dose curve; in most records, active means well fitted curve in the direction sought with a large enough effect; inconclusive means small, poorly fitted or top-dose-only effect, or another doubt; inactive means no such curve, though single readings can be large; an effect the other way counts as inactive or inconclusive.

SMILES	PI5P4Ka inh	BLM helicase inh	FEN1 inh	GCN5L2 inh	RECQ1 helicase	APEX1 inh	ADP-Glo interf
O=C(CCC(=O)c1cccs1)Nc1ccc(N2CCCCC2)cc1	-75.8	–	–	–	–	–	–
O=c1ccc2ccccc2[nH]1	·	–	·	–	–	–	·
CCOc1cc(-c2cc(-c3ccc(C)cc3)nc(N)c2C#N)ccc1O	·	–	–	–	–	–	·
CCC1CCCCN1C(=O)Cn1nc([N+](=O)[O-])c(Cl)c1C (stereo not drawn)	-50	–	–	–	–	–	–
COc1ccc(N2CCN(C(c3ccc(C)cc3)c3nnnn3C(C)(C)C)CC2)cc1 (stereo not drawn)	·	·	–	·	·	·	·
CC(C)Cc1c(O)nc(SCC(=O)N2CCCCCC2)[nH]c1=O	-50	–	–	–	·	–	–
COC(=O)C1CCN(C(=O)c2cc(-c3ccco3)nc3ccccc23)CC1	-82	·	40µM	8.9µM	·	?	–
Cn1nnc2cc(C(=O)NC3CC3)ccc21	-59	–	–	·	–	–	–
COc1ccc(CCn2c3c(c(=O)[nH]c2=S)CN(Cc2ccccc2)CN3)cc1OC	·	·	–	·	·	·	·
c1ccc2c(CCNc3ncnc4nc[nH]c34)c[nH]c2c1	·	–	–	–	–	–	–
CCc1ccc(N=C2NC(=O)/C(=C/c3cc(OC)c(OC)c(OC)c3)S2)cc1	–	–	–	–	·	–	·
Cc1ccc(Nc2nc(NCc3ccco3)c3ccccc3n2)cc1	·	–	–	–	–	–	–
O=c1c2ccccc2sn1-c1ccc(S(=O)(=O)N2CCOCC2)cc1	·	·	–	·	·	·	·
CC(=O)NC(c1ccc(C)cc1)c1cc([N+](=O)[O-])c2cccnc2c1O (stereo not drawn)	-59	–	–	–	–	–	–
O=C(CCC(=O)c1cccs1)Nc1ncccc1O	-56.1	·	–	–	·	–	–
Cc1ccc(CNC(=O)[C@]2(C(F)(F)F)C[C@H](CCc3ccccc3)CCCO2)o1	·	–	–	·	–	?	·
Cc1noc(C)c1CCC(=O)N1CCCC(CCC(=O)NCc2ccc(F)c(F)c2)C1 (stereo not drawn)	-61.4	–	?	–	–	–	–
O=C(O)c1cc2ccc(O)cc2oc1=O	–	·	·	·	·	·	·
COc1cc(C(=O)Nc2scc(-c3ccccc3)c2C(=O)O)cc(OC)c1OC	-70.6	–	–	–	·	–	–
C[C@H](NC(=O)CNC(=O)[C@@H](NC(=O)[C@H](Cc1ccccc1)NC(=O)CNC(=O)CNC[C@@H](N)Cc1ccccc1)[C@@H](C)O)C(=O)N[C@@H](CCCN=C(N)N)C(=O)N[C@@H](CCCCN)C(=O)N[C@@H](CO)C(=O)N[C@@H](C)C(=O)N[C@@H](CCCN=C(N)N)C(=O)N[C@@H](CCCCN)C(N)=O	·	–	·	–	–	–	·
CCOC(=O)CSc1ccc2nnc(-c3cccs3)n2n1	-51	–	–	–	–	–	–
Cc1cc(O)ccc1Nc1cc(-c2cccc(N(C)C)c2)ncn1	·	·	·	·	·	·	–
CCNC1=C(Cl)C(=O)c2ccccc2C1=O	–	–	–	?	–	–	·
Cc1csc[n+]1CC(=O)c1ccccc1	·	·	–	·	·	·	·
COc1ccc(/C=c2\[nH]c(=O)/c(=C/c3ccc(OC)cc3)[nH]c2=O)cc1	·	·	–	·	·	·	·

Screening results (PubChem BioAssay)
